# Only a selection was taken, and the strongest signals are over-represented in it overall.
# B1: Microvirin-2 (Microcystis aeruginosa) (protein)
# chain: MPNFSHTCSSINYDPDSTILSAECQARDGEWLPTELRLSDHIGNIDGELQFGDQNFQETCQDCHLEFGDGEQSVWLVCTCQTMDGEWKSTQILLDSQIDNNDSQLEIGGSMPNFSHTCSSINYDPDSTILSAECQARDGEWLPTELRLSDHIGNIDGELQFGDQNFQETCQDCHLEFGDGEQSVWLVCTCQTMDGEWKSTQILLDSQIDNNDSQLEIG
# Experiments:
# Test in all cases: glycan array binding signal (z-score within array); higher = stronger binding
# Settings in all cases: glycan notation: IUPAC condensed, linker removed
# [1] = biological target: Fuc(a1-2)Gal(b1-3)GalNAc(b1-4)[Neu5Ac(a2-3)]Gal(b1-4)Glc
# How it was run: (§1)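 Glycan array data were curated from 3228 arrays in the Consortium for Functional Glycomics database and kept only where the protein sequence was available. Glycan names were converted to IUPAC-condensed notation, and columns mapping to the same glycan were averaged. The binding signal is a within-array Z-score, averaged across arrays of the same protein sequence at different concentrations or buffers and across linkers. Negative Z-scores can be read as non-binding.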
# [2] = biological target: Fuc(a1-2)Gal(b1-3)GlcNAc
# How it was run: as §1
# [3] = biological target: Fuc(a1-2)Gal(b1-3)GlcNAc(b1-2)Man(a1-3)[Fuc(a1-2)Gal(b1-3)GlcNAc(b1-2)Man(a1-6)]Man(b1-4)GlcNAc(b1-4)GlcNAc
# How it was run: as §1
# [4] = biological target: Fuc(a1-2)Gal(b1-3)[Fuc(a1-4)]GlcNAc(b1-3)[Fuc(a1-3)[Gal(b1-4)]GlcNAc(b1-6)]Gal(b1-4)Glc
# How it was run: as §1
# [5] = biological target: Fuc(a1-2)[Gal(a1-3)]Gal(b1-3)GlcNAc
# How it was run: as §1
# [6] = biological target: Fuc(a1-2)[Gal(a1-3)]Gal(b1-4)GlcNAc(b1-2)Man(a1-3)[Fuc(a1-2)[Gal(a1-3)]Gal(b1-4)GlcNAc(b1-2)Man(a1-6)]Man(b1-4)GlcNAc(b1-4)GlcNAc
# How it was run: as §1
# [7] = biological target: Fuc(a1-2)[GalNAc(a1-3)]Gal(b1-4)GlcNAc(b1-2)Man
# How it was run: as §1
# [8] = biological target: Fuc(b1-3)GlcNAc
# How it was run: as §1
# [9] = biological target: Gal(b1-3)Gal
# How it was run: as §1
# [10] = biological target: Gal(b1-3)[Fuc(a1-4)]GlcNAc(b1-2)Man(a1-3)[Gal(b1-3)[Fuc(a1-4)]GlcNAc(b1-2)Man(a1-6)]Man(b1-4)GlcNAc(b1-4)[Fuc(a1-6)]GlcNAc
# How it was run: as §1
# [11] = biological target: Gal(b1-4)Gal
# How it was run: as §1
# [12] = biological target: Gal(b1-4)Glc6S
# How it was run: as §1
# [13] = biological target: Gal(b1-4)GlcNAc
# How it was run: as §1
# [14] = biological target: Gal(b1-4)GlcNAc(b1-2)Man(a1-6)[Man(a1-3)]Man(b1-4)GlcNAc(b1-4)GlcNAc
# How it was run: as §1
# [15] = biological target: Gal(b1-4)GlcNAc(b1-2)[Gal(b1-4)GlcNAc(b1-6)]Man(a1-6)[Gal(b1-4)GlcNAc(b1-2)Man(a1-3)]Man(b1-4)GlcNAc(b1-4)[Fuc(a1-6)]GlcNAc
# How it was run: as §1
# [16] = biological target: Gal(b1-4)GlcNAc(b1-3)Gal(b1-4)GlcNAc(b1-3)GalNAc
# How it was run: as §1
# [17] = biological target: Gal6P(b1-4)GlcNAc
# How it was run: as §1
# [18] = biological target: Gal6S(b1-4)Glc6S
# How it was run: as §1
# [19] = biological target: GalNAc(b1-3)Gal(a1-4)Gal(b1-4)GlcNAc
# How it was run: as §1
# [20] = biological target: GlcA(b1-6)Gal
# How it was run: as §1
# [21] = biological target: GlcNAc(a1-4)Gal(b1-4)GlcNAc(b1-3)Gal(b1-4)[Fuc(a1-3)]GlcNAc(b1-3)Gal(b1-4)[Fuc(a1-3)]GlcNAc
# How it was run: as §1
# [22] = biological target: GlcNAc(b1-2)[GlcNAc(b1-4)]Man(a1-3)[GlcNAc(b1-2)Man(a1-6)]Man(b1-4)GlcNAc(b1-4)GlcNAc
# How it was run: as §1
# [23] = biological target: GlcNAc(b1-2)[GlcNAc(b1-4)]Man(a1-3)[GlcNAc(b1-4)][GlcNAc(b1-2)[GlcNAc(b1-6)]Man(a1-6)]Man(b1-4)GlcNAc(b1-4)GlcNAc
# How it was run: as §1
# [24] = biological target: GlcNAc(b1-4)GlcNAc(b1-4)GlcNAc
# How it was run: as §1
# [25] = biological target: GlcNAc(b1-4)GlcNAc(b1-4)GlcNAc(b1-4)GlcNAc(b1-4)GlcNAc(b1-4)GlcNAc
# How it was run: as §1
# [26] = biological target: Man(a1-2)Man(a1-2)Man(a1-3)Man
# How it was run: as §1
# [27] = biological target: Man(a1-2)Man(a1-2)Man(a1-6)[Man(a1-3)]Man
# How it was run: as §1
# [28] = biological target: Man(a1-2)Man(a1-3)Man
# How it was run: as §1
# [29] = biological target: Man(a1-2)Man(a1-3)[Man(a1-2)Man(a1-6)]Man
# How it was run: as §1
# [30] = biological target: Man(a1-2)Man(a1-3)[Man(a1-2)Man(a1-6)]Man(a1-6)[Man(a1-2)Man(a1-2)Man(a1-3)]Man
# How it was run: as §1
# [31] = biological target: Man(a1-2)Man(a1-3)[Man(a1-2)Man(a1-6)]Man(a1-6)[Man(a1-2)Man(a1-2)Man(a1-3)]Man(b1-4)GlcNAc(b1-4)GlcNAc
# How it was run: as §1
# [32] = biological target: Man(a1-2)Man(a1-3)[Man(a1-6)]Man(a1-6)[Man(a1-2)Man(a1-3)]Man(b1-4)GlcNAc(b1-4)GlcNAc
# How it was run: as §1
# [33] = biological target: Man(a1-2)Man(a1-6)[Man(a1-3)]Man(a1-6)[Man(a1-2)Man(a1-2)Man(a1-3)]Man
# How it was run: as §1
# [34] = biological target: Man(a1-2)Man(a1-6)[Man(a1-3)]Man(a1-6)[Man(a1-2)Man(a1-2)Man(a1-3)]Man(b1-4)GlcNAc(b1-4)GlcNAc
# How it was run: as §1
# [35] = biological target: Man(a1-3)[Man(a1-6)]Man(a1-6)[Man(a1-2)Man(a1-3)]Man(b1-4)GlcNAc(b1-4)GlcNAc
# How it was run: as §1
# [36] = biological target: Neu5Ac(a2-6)Gal(b1-4)GlcNAc(b1-2)Man(a1-3)[Gal(b1-4)GlcNAc(b1-2)Man(a1-6)]Man(b1-4)GlcNAc(b1-4)GlcNAc
# How it was run: as §1
# [37] = biological target: Neu5Ac(a2-6)Gal(b1-4)GlcNAc(b1-2)Man(a1-6)[Man(a1-3)]Man(b1-4)GlcNAc(b1-4)GlcNAc
# How it was run: as §1
# [38] = biological target: Neu5Ac(a2-6)Gal(b1-4)GlcNAc(b1-3)Gal(b1-3)GlcNAc
# How it was run: as §1
# [39] = biological target: Neu5Ac(a2-6)Gal(b1-4)GlcNAc(b1-6)[Gal(b1-3)]GalNAc
# How it was run: as §1
# [40] = biological target: Neu5Ac(a2-6)Gal(b1-4)GlcNAc6S
# How it was run: as §1
# [41] = biological target: Neu5Ac(a2-6)GalNAc
# How it was run: as §1
# [42] = biological target: Neu5Ac(a2-6)GlcNAc(b1-4)GlcNAc
# How it was run: as §1
# [43] = biological target: Neu5Gc(a2-3)Gal(b1-4)Glc
# How it was run: as §1
binder,measurement,setting,value
B1,glycan array binding signal (z-score),[1],-0.133
same,glycan array binding signal (z-score),[2],-0.139
same,glycan array binding signal (z-score),[3],0.021
same,glycan array binding signal (z-score),[4],-0.137
same,glycan array binding signal (z-score),[5],-0.138
same,glycan array binding signal (z-score),[6],-0.113
same,glycan array binding signal (z-score),[7],-0.138
same,glycan array binding signal (z-score),[8],-0.137
same,glycan array binding signal (z-score),[9],-0.144
same,glycan array binding signal (z-score),[10],0.648
same,glycan array binding signal (z-score),[11],-0.143
same,glycan array binding signal (z-score),[12],-0.134
same,glycan array binding signal (z-score),[13],-0.131
same,glycan array binding signal (z-score),[14],-0.141
same,glycan array binding signal (z-score),[15],-0.131
same,glycan array binding signal (z-score),[16],0.024
same,glycan array binding signal (z-score),[17],-0.134
same,glycan array binding signal (z-score),[18],-0.128
same,glycan array binding signal (z-score),[19],-0.131
same,glycan array binding signal (z-score),[20],-0.139
same,glycan array binding signal (z-score),[21],-0.031
same,glycan array binding signal (z-score),[22],-0.139
same,glycan array binding signal (z-score),[23],-0.141
same,glycan array binding signal (z-score),[24],-0.14
same,glycan array binding signal (z-score),[25],-0.135
same,glycan array binding signal (z-score),[26],5.28
same,glycan array binding signal (z-score),[27],9.44
same,glycan array binding signal (z-score),[28],4.43
same,glycan array binding signal (z-score),[29],7.03
same,glycan array binding signal (z-score),[30],6.69
same,glycan array binding signal (z-score),[31],3.1
same,glycan array binding signal (z-score),[32],5.79
same,glycan array binding signal (z-score),[33],6.04
same,glycan array binding signal (z-score),[34],13.3
same,glycan array binding signal (z-score),[35],7.25
same,glycan array binding signal (z-score),[36],-0.142
same,glycan array binding signal (z-score),[37],-0.143
same,glycan array binding signal (z-score),[38],-0.123
same,glycan array binding signal (z-score),[39],-0.107
same,glycan array binding signal (z-score),[40],-0.142
same,glycan array binding signal (z-score),[41],-0.133
same,glycan array binding signal (z-score),[42],-0.135
same,glycan array binding signal (z-score),[43],-0.12

# Source: the supplement of paper PMC8728848
